A selection: hits, their analogues and other compounds. The true share with any hit is near 32%.
CYP2C9 inhib: blocks human cytochrome P450 2C9; P11712; CYP2C9 Supersomes, luciferin-H conversion, luminescence; inhibition, % at 5 µM; 96,000 compounds, 20% hits; AID 777;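 active = blocking of liver enzyme CYP2C9 beyond about 50% at 5 µM, limit read from the data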
CYP2C9 activ: increases human cytochrome P450 2C9 activity | P11712 | recombinant CYP2C9, luciferin-H conversion, luminescence; stronger effect = higher value; factor 1 = untreated enzyme, 0 = blocked | activation factor at 5 µM | 96,000 compounds, 1.4% hits | AID 1024;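 active = activation factor of 2 or more for CYP2C9 at a 5 µM dose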;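 note: 0 = sulfaphenazole-blocked wells and 1 = vehicle-only wells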
PostGolgi ctrl: inhibits growth of the yeast control strain | efflux-deficient yeast background strain, growth absorbance A615, 16 h | inhibition, % at 10 µM | 98,000 compounds, 5% hits | AID 738
CYP2C19 inhib: human CYP2C19 inhibition. 96,000 compounds, 21% hits. AID 778. inhibition, % at 5 µM. CYP2C19 Supersomes, luciferin-H EGE luminescence, 30 min;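 active = CYP2C19 inhibition above a set limit at 5 µM in the primary screen, cut at about 50% in these data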;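 note: plate controls were negative control wells for no effect and 2.5 mM tranylcypromine positive control for full effect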
Target sequence (P33261 whole entry, looked up): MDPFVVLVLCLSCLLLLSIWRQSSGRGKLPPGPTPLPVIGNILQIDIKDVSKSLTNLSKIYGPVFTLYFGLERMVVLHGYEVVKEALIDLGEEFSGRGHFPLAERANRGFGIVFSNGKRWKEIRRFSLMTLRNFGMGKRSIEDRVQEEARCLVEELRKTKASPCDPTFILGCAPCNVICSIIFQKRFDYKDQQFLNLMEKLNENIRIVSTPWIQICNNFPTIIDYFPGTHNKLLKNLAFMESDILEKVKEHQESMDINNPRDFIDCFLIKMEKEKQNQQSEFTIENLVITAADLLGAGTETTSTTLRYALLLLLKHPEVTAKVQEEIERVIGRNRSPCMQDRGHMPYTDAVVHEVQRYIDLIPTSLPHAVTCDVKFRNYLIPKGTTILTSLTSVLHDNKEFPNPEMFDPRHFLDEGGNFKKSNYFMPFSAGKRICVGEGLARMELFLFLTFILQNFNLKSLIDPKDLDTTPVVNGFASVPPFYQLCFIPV
CYP2C19 activ: increases human CYP2C19 enzyme activity; P33261; AID 1025; 96,000 tested, under 10 active; recombinant CYP2C19, luciferin-H EGE luminescence; stronger effect = higher value; 0 = fully inhibited enzyme, 1 = untreated enzyme; activation factor at 5 µM;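 active = activation factor of at least 2 at 5 µM in the primary screen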;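 note: 0 = wells with 2.5 mM tranylcypromine and 1 = vehicle-only wells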
PostGolgi yeast: growth inhibition of a yeast mutant, post-Golgi transport screen | post-Golgi transport phenotypic cell assay | AID 739 | inhibition, % at 10 µM | 98,000 compounds, 0.9% hits;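 note: yeast cells grown in 1536-well plates; yeast grown about 18 h at 30C before absorbance read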
Starred values were filed as active, the others as inactive; . = not tested or not shown. Cut-off read from the data, not from the text of the source, unless noted: active = inhibition above about 30%; inactive = the rest.

SMILES	CYP2C9 inhib	CYP2C9 activ	PostGolgi ctrl	CYP2C19 inhib	CYP2C19 activ	PostGolgi yeast
Cc1ccc(OCc2nnc(SCC(=O)c3ccccc3)n2Cc2ccco2)cc1	95.1*	0	18.0	97.4*	0	0.3
O=C(CNC(=O)c1ccc(Oc2ccccc2)cc1)OC1CCCCC1=O (stereo unspecified)	11.8	0.9	-6.5	10.7	0.9	11.4
CCOC(=O)c1c(-c2ccco2)csc1NC(=O)CSc1nnc(N)s1	56.6*	0.4	3.1	20.5	0.8	8.1
Nc1cc(=O)[nH]c(SCC(=O)Nc2ccc(Br)cc2)n1	14.0	0.9	-6.4	11.6	0.9	-4.4
Cc1nonc1NC(=O)CSc1ccc(-c2ccccc2)nn1	63.6*	0.4	3.3	49.5	0.5	1.4
Cc1cc(C)cc(OC(=O)N2CCOCC2)c1	29.6	0.7	13.5	5.4	0.9	3.1
CCOc1cc(CNc2ccc(OC)cc2)cc(Br)c1OCC(=O)NC(C)(C)C	58.7*	0.4	10.1	51.6*	0.5	-0.9
O=C(c1ccccc1)c1cnc(Nc2ccccc2Cl)s1	47.7	0.5	12.1	53.5*	0.5	0.4
COC(=O)c1ccc(C(=O)OC)c(NC(=O)CSc2ccccn2)c1	47.2	0.5	0.0	47.9	0.5	-2.3
CCCn1c(N)c(N2CCCCC2)c(=O)n(CC(=O)Nc2ccccc2C)c1=O	52.7*	0.5	-8.3	38.2	0.6	-18.5
COc1ccccc1CN=C1NC(=O)C(CC(=O)Nc2ccc(OC)c(OC)c2)S1 (stereo unspecified)	-15.7	1.2	-4.0	-16.0	1.2	1.4
O=c1[nH]c2ccccc2n1CCC1CCCCC1	56.2*	0.4	49.5*	92.6*	0.1	1.1
COCC(C)n1c(C)cc(C(=O)COC(=O)c2nc3nc(C)cc(C)n3n2)c1C (stereo unspecified)	-23.2	1.2	33.0*	7.9	0.9	8.1
O=C(CCN1CCN(c2ccc(Cl)cc2)CC1)Nc1ccccc1F	50.8*	0.5	7.0	31.5	0.7	0.2
CCOC(=O)CSC1=C(C#N)C(c2ccc(F)cc2)C(C(C)=O)=C(C)N1 (stereo unspecified)	51.1*	0.5	27.1	41.5	0.6	5.0
O=S(=O)(c1cccc(C(F)(F)F)c1)N1CCN(c2ccccc2)CC1	6.3	0.9	-0.4	26.8	0.7	2.2
Cc1ccc(S(=O)(=O)NCCc2ccncc2)cc1	50.7*	0.5	-3.2	97.4*	0	-2.2
Cc1cccc(/C=C2/S/C(=N/N=C3\CC4CCC3(C)C4(C)C)NC2=O)c1 (stereo unspecified)	17.2	0.8	8.5	-12.6	1.1	1.0
O=C(CSc1cn(Cc2ccccc2)c2ccccc12)N1CCOCC1	21.2	0.8	22.9	87.8*	0.1	13.3
O=C1CC(Nc2ccccc2)C(=O)N1c1ccc(N2CCOCC2)cc1 (stereo unspecified)	-20.0	1.2	2.1	-19.4	1.2	-0.9
COc1ccc(C(=O)N2CCN(S(=O)(=O)N3CCOCC3)CC2)cc1OC	-14.1	1.1	6.4	-9.5	1.1	-0.2
C=CCOC(=O)C1=C(C)NC(SCC)=C(C#N)C1c1ccc(Cl)cc1 (stereo unspecified)	85.9*	0.1	55.3*	53.2*	0.5	6.0
CCOC(=O)C(=O)/C(=C\N(C)C)c1onc(-c2c(Cl)cccc2Cl)c1C(=O)OC	91.2*	0.1	2.8	54.8*	0.5	10.6
C=CCOc1ccc(C2N3CC4(CC)CN2CC(CC)(C3)C4=O)cc1 (stereo unspecified)	-11.9	1.1	4.1	-4.7	1	4.2
CCN1C(=O)N(CC)C2C1N(C(C)=O)C(=O)N2C(C)=O (stereo unspecified)	.	.	15.4	.	.	1.0
SMILES	CYP2C9 inhib	CYP2C9 activ	PostGolgi ctrl	CYP2C19 inhib	CYP2C19 activ	PostGolgi yeast
COc1ccc2c(CSc3nc4nc(C)cc(C)n4n3)cc(=O)oc2c1	84.7*	0.2	3.2	71.5*	0.3	-2.8
COC(=O)c1ccsc1NC(=O)C1COc2ccccc2O1 (stereo unspecified)	23.0	0.8	9.3	30.8	0.7	-2.4
CCOC(=O)c1ccccc1NC(=O)CSc1nnc(COc2ccccc2)n1CC	2.5	1	17.9	89.0*	0.1	-8.7
Cc1cccc(NC(=O)Cn2cnc3ccccc3c2=O)c1C	10.5	0.9	-0.8	8.1	0.9	-1.1
Cc1ccc(O)c(-c2cc(-c3cccc(F)c3)n[nH]2)c1	68.8*	0.3	70.5*	33.4	0.7	11.7
N#CC(c1ccc(O)cc1)N1CCCCC1 (stereo unspecified)	4.0	1	5.9	3.1	1	4.3
COc1ccc(C(=O)N(Cc2ccco2)Cc2cccs2)c(O)c1	95.4*	0	21.8	88.4*	0.1	-32.0
CCOC(=O)CSc1nc2ccccc2c(=O)n1CCC(=O)NCCc1ccc(OC)c(OC)c1	65.2*	0.3	14.7	60.1*	0.4	-5.8
CCN(CC)S(=O)(=O)c1ccc2nnn(OCC(=O)Nc3cccc(C#N)c3)c2c1	97.4*	0	2.8	94.0*	0.1	-1.1
O=C(Cc1ccccc1[N+](=O)[O-])NCCSCc1c(F)cccc1Cl	-6.1	1.1	11.3	-5.8	1.1	-4.4
Nc1nc2ccccc2n1/N=C/c1ccc(Br)cc1	33.5	0.7	25.3	5.7	0.9	15.3
N=C1/C(=C\c2ccc(SCc3ccco3)o2)C(=O)N=C2SC=NN12	73.6*	0.3	8.5	-4.6	1	5.5
c1ccc(CCc2nc(-c3ccccc3)no2)cc1	3.2	1	8.3	13.1	0.9	-0.3
C=C(C)c1cccc(C(C)(C)NC(=O)N2CCOCC2)c1	16.9	0.8	1.1	55.9*	0.4	-3.4
CCCN(CC1CC1)C(=O)COc1ccccc1C(=O)NCc1ccccc1	6.7	0.9	6.6	5.6	0.9	-9.3
O=C(CCS(=O)(=O)c1ccc(Br)cc1)NC1CCCC1	-10.0	1.1	1.0	12.2	0.9	5.2
O=C(COc1ccc(Cl)cc1)NCc1nnc(SCC(=O)N2CCCc3ccccc32)o1	17.6	0.8	7.0	-2.9	1	-5.8
COc1ccc(NC(=O)CN2CCN(CC(=O)Nc3cc(OC)cc(OC)c3)CC2)cc1	61.2*	0.4	0.6	55.5*	0.4	-0.1
Nc1nc(SCC(=O)N2N=C3/C(=C/c4ccco4)CCCC3C2c2ccco2)n[nH]1 (stereo unspecified)	35.5	0.6	2.5	50.7*	0.5	10.5
CCC(C)(C)NC(=O)C1CCN(c2nc(C)cc(C)n2)CC1	-27.0	1.3	7.5	16.5	0.8	9.7
Cc1nc2ccc(C(C(F)(F)F)(C(F)(F)F)C(F)(F)F)cc2[nH]1	62.8*	0.4	66.4*	42.5	0.6	8.0
O=C(CN1CCN(CCC(=O)Nc2ccccc2F)CC1)Nc1ccc(F)cc1	63.7*	0.4	3.5	15.4	0.8	-0.9
CC(C)CC(=O)NC(=S)Nc1ccccc1F	9.8	0.9	-2.4	5.3	0.9	3.3
CCCCOC(=O)c1cc(=O)[nH]c2ccccc12	7.2	0.9	-1.1	25.3	0.7	18.8
